A short description of experiment [1]: qHTS drug screen for cell cycle checkpoint inhibitors in PARPi-resistant BRCA-mutant ovarian cancer cell lines. (AID 1963452; calls by dose curve). The following applies: PEO1/OlaR viability, CellTiter-Glo luminescence, 96 h; for Z-AUC: stronger effect = lower value. In short, it runs like this:
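PEO1, PEO4 and PEO1/OlaR ovarian cancer cells, 600 per well, exposed 96 h at 37C to a dilution series. Viability read by CellTiter-Glo luminescence, normalized to DMSO and empty wells; activity summarized as Z-AUC.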

A short description of experiment [2]: qHTS profiling for inhibitors of Plasmodium falciparum proliferation (AID 504749). Also: nearly all actives have a fitted effect of over 60% in size.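 As to activity, negative = inhibition: 0% = DMSO vehicle and full inhibition = artemisinin control.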 The conditions noted are these: P. falciparum in erythrocytes, SYBR Green DNA, 72 h. In short, it runs like this: (§1)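 In a 72 h erythrocytic culture (37 C, humidified, 5% CO2) at 2.5% hematocrit and 0.3% starting parasitemia, compounds were tested; SYBR Green I in detergent lysis buffer stained parasite DNA overnight.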
On the technique in general: In qHTS, concentration-response curves come from the screen itself.

For experiment [3], the system named is 3D7. Described as above. The conditions noted are these: P. falciparum in erythrocytes, SYBR Green DNA, 72 h; series mostly up to 28.7 µM. In short, it runs like this: as §1
For experiment [4], the system named is 7G8. The description is as above. The conditions noted are these: P. falciparum in erythrocytes, SYBR Green DNA, 72 h; series mostly up to 28.7 µM. In short, it runs like this: as §1
The test system of experiment [5] is AA1029. The description is as above. The following applies: P. falciparum in erythrocytes, SYBR Green DNA, 72 h; series mostly up to 28.7 µM. In short, it runs like this:
as §1

Experiment [6] has as its system AS120. The experiment is described as above. The conditions noted are these: P. falciparum in erythrocytes, SYBR Green DNA, 72 h; series mostly up to 28.7 µM. The gist of the method:
as §1

Experiment [7] concerns ATS189. The experiment is described as above. The conditions noted are these: P. falciparum in erythrocytes, SYBR Green DNA, 72 h; series mostly up to 28.7 µM. In short, it runs like this: as §1
For experiment [8], the system named is ATS95. The experiment is described as above. The conditions noted are these: P. falciparum in erythrocytes, SYBR Green DNA, 72 h; series mostly up to 28.7 µM. The gist of the method: as §1
The subject of experiment [9] is C2A. The description is as above. The conditions noted are these: P. falciparum in erythrocytes, SYBR Green DNA, 72 h; series mostly up to 28.7 µM. In short, it runs like this:
as §1

Experiment [10] has as its system CP185. The description is as above. The following applies: P. falciparum in erythrocytes, SYBR Green DNA, 72 h; series mostly up to 28.7 µM. In short, it runs like this: as §1
Experiment [11] is described as follows: qHTS for identification of novel therapeutic agents for treatment of microphthalmiaassociated transcription factor (MiT) renal cell carcinoma (RCC) (AID 1963991; calls by dose curve). The conditions noted are these: CellTiter-Glo, 48 h; for z-score: stronger effect = lower value; for Potency: active = Z-AUC below -0.8 in all three lines. The gist of the method: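 Viability of three TFE3-fusion renal carcinoma lines measured by CellTiter-Glo after 48 h treatment with each of 1912 compounds at 11 concentrations. Responses scaled between DMSO (100%) and empty wells (0%) before curve fitting.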

The mark [12] stands for this setting: measured here: PEO1 parental Z-AUC.
The mark [13] stands for this setting: at 28.7 µM (top of the series), parasite line A.
Setting [14] is: at 28.7 µM (top of the series), parasite line B.
Setting [15] is: TFE3-RCC UOK109 viability, measured here: UOK109 Z-AUC.
Where [16] appears, read: TFE3-RCC viability, measured here: UOK124 Z-AUC.
The mark [17] stands for this setting: TFE3-RCC viability, measured here: UOK145 Z-AUC.

Results filed as inconclusive are left out. Activity calls are given as the source filed them. Unless noted, calls follow the shape of the dose curve; as a rule, active = well fitted inhibition curve with a large enough effect; inconclusive = small, poorly fitted or top-dose-only effect; inactive = flat fitted curve, though single readings scatter.
Potency is read from the fitted curve at half-maximal effect.

With `COc1ccnc(CS(=O)c2nc3ccc(OC(F)F)cc3[nH]2)c1OC` (stereo not given), the Z-AUC was 1.71 (inactive) in experiment [1], 1.02 in [1] (setting [12]) and 1.19 in experiment [1] (measured here: PEO4 Z-AUC). For the same compound, the activity, negative = inhibition was -7.9% (inactive) in experiment [2] (setting [13]) and -10.6% (inactive) in experiment [2] (setting [14]). In addition, the Potency entry in experiment [3], in [4], in [5], in experiment [6], in [7] and in [8] was “inactive” throughout. Besides, the Potency result in [9] was “inactive”. Moreover, the result in experiment [10] was inactive.
`CC(=O)OCC(=O)[C@@]12OC(C)(C)O[C@H]1C[C@H]1[C@@H]3C[C@H](F)C4=CC(=O)C=C[C@]4(C)[C@@]3(F)[C@@H](O)C[C@@]12C`: the results for the z-score in [11] (setting [15]), in experiment [11] (setting [16]) and in experiment [11] (setting [17]) were 0.123, 0.68 and 0.0965, respectively.
Taken in the same sequence, the figures for `CO[C@H]1O[C@@H]2O[C@@]3(C)CC[C@@H]4[C@@H](C)CC[C@@H]([C@H]1C)[C@@]24OO3` were 1.01, 0.926 and 0.763.
On to `CC1(C)CC(=O)c2c(C(F)(F)F)nn(-c3ccc(C(N)=O)c(NC4CCC(O)CC4)c3)c2C1` (stereo not given), for which the results for the Potency in [1] and in experiment [11] (TFE3-RCC UOK109 viability) were 219 nM (active) and 372 nM (active), respectively. The figures for the Z-AUC in experiment [1] (setting [12]) and in experiment [1] (measured here: PEO4 Z-AUC) were -1.53 and -1.31, respectively. Further, the z-score in experiment [11] (setting [15]) is -1.31; in experiment [11] (setting [16]), -0.879; in [11] (setting [17]), -1.53.
Turning to `N#Cc1c(N(CC(=O)O)CC(=O)O)sc(C(=O)O)c1CC(=O)O`, the Z-AUC in [1] is 0.439 (inactive); in experiment [1] (setting [12]) it was 0.76; in [1] (measured here: PEO4 Z-AUC) it was 0.481. The z-score is 0.286 in [11] (setting [15]), 0.354 in [11] (setting [16]) and 0.00458 in experiment [11] (setting [17]). For the same compound, the results for the activity, negative = inhibition in [2] (setting [13]) and in experiment [2] (setting [14]) were 12.6% (inactive) and 0.836% (inactive), respectively. The Potency entry in experiment [3], in [4], in experiment [5], in experiment [6], in experiment [7] and in experiment [8] was “inactive” in each case. Moreover, the Potency entry in [9] is “inactive”. Besides, the outcome in experiment [10] was inactive.
Regarding `NS(=O)(=O)c1cc(Cl)c(Cl)c(S(N)(=O)=O)c1`, the Z-AUC in [1] was 0.54 (inactive); in [1] (setting [12]), 0.261; in experiment [1] (measured here: PEO4 Z-AUC), 0.359. In addition, the z-score in [11] (setting [15]) turned out to be 0.846; in experiment [11] (setting [16]), 0.351; in experiment [11] (setting [17]), 1.23. In addition, the activity, negative = inhibition in experiment [2] (at 12.8 µM (top of the series), parasite line A) was 1.59% (inactive); in [2] (at 12.8 µM (top of the series), parasite line B), 6.65% (inactive). For the same compound, the Potency result in experiment [3], in experiment [5], in experiment [6], in experiment [7], in experiment [8] and in experiment [9] was “inactive” in each case. For the same compound, in experiment [10], the result was inactive.
On to `CS(=O)(=O)c1ccc(C2=C(c3ccccc3)C(=O)OC2)cc1`, for which the Z-AUC in experiment [1] is 0.327 (inactive); in [1] (setting [12]), 0.543; in experiment [1] (measured here: PEO4 Z-AUC) it was 0.0438. Also, the values for the z-score in [11] (setting [15]), in experiment [11] (setting [16]) and in [11] (setting [17]) were 0.605, 0.766 and 0.708, respectively. Also, the activity, negative = inhibition in experiment [2] (setting [13]) is 0.606% (inactive); in experiment [2] (setting [14]), 18.5% (inactive). Further, the Potency entry in experiment [3], in [4], in experiment [5], in [7], in [8] and in [9] was “inactive” throughout. In addition, the compound was classed as inactive in experiment [10].
Turning to `CCNC(=O)[C@H]1O[C@@H](n2cnc3c(N)nc(NCCc4ccc(CCC(=O)O)cc4)nc32)[C@H](O)[C@H]1O`, the figures for the z-score in [11] (setting [15]), in experiment [11] (setting [16]) and in experiment [11] (setting [17]) were 0.882, 0.527 and 0.68, respectively.
Taken in the same sequence, the figures for `CCOC(=O)[C@H]1O[C@H]1C(=O)N[C@@H](CC(C)C)C(=O)NCCC(C)C` were 0.719, 0.357 and 0.572.
Consider `Cc1ccc(C(=O)N(CCCN)[C@@H](c2oc3cc(Cl)ccc3c(=O)c2Cc2ccccc2)C(C)C)cc1`, for which the results for the Potency in experiment [1] and in experiment [11] (TFE3-RCC UOK109 viability) were 8710 nM (active) and 37200 nM (active), respectively. Also, the Z-AUC in experiment [1] (setting [12]) is -2.6; in experiment [1] (measured here: PEO4 Z-AUC), -2.5. The z-score was -1.98 in experiment [11] (setting [15]), -1.71 in [11] (setting [16]) and -2 in [11] (setting [17]).
Turning to `CC(C)c1onc(-c2c(Cl)cccc2Cl)c1COc1ccc(C=Cc2cccc(C(=O)O)c2)c(Cl)c1`, the z-score in experiment [11] (setting [15]) is 0.965; in [11] (setting [16]) it was 0.847; in experiment [11] (setting [17]), 0.507.
Taken in the same sequence, the figures for `C[C@H](c1ccc(F)cc1CCCC(=O)O)N(c1cc(F)ccc1F)S(=O)(=O)c1ccc(Cl)cc1` were 0.174, -0.0423 and -0.497.
`CCC(=O)N1CCN(c2ccc(-n3c(=O)ccc4cnc5ccc(-c6cnc7ccccc7c6)cc5c43)cc2C(F)(F)F)CC1`: the Z-AUC in experiment [1] is -1.59 (inactive); in experiment [1] (setting [12]) it was -1.67; in [1] (measured here: PEO4 Z-AUC), -1.97. In experiment [11] (TFE3-RCC UOK109 viability), the Potency is 20.9 nM (active). For the same compound, the z-score in experiment [11] (setting [15]) is -1.38; in experiment [11] (setting [16]), -1.23; in experiment [11] (setting [17]) it was -1.82.
In the case of `COc1ccc(-c2ccc3ncc4c(c3c2)n(-c2ccc(N3CCNCC3)c(C(F)(F)F)c2)c(=O)n4C)cn1`, the Potency in [1] was 123 nM (active); in [11] (TFE3-RCC UOK109 viability), 1480 nM (active). In addition, the Z-AUC in experiment [1] (setting [12]) was -2.24; in experiment [1] (measured here: PEO4 Z-AUC) it was -2.26. Besides, the z-score in experiment [11] (setting [15]) was -2.72; in [11] (setting [16]) it was -3.95; in [11] (setting [17]) it was -3.85.
Turning to `O=C(O)C1=NC(C(=O)O)CC(C=CN2c3cc(O)c(OC4OC(CO)C(O)C(O)C4O)cc3CC2C(=O)O)=C1` (stereo not given), the z-score in [11] (setting [15]) was 1.58; in experiment [11] (setting [16]) it was 0.431; in [11] (setting [17]), 0.57.
Turning to `Cc1ccc(C(=O)N(CCCN)[C@@H](c2nc3cc(Cl)ccc3c(=O)n2Cc2ccccc2)C(C)C)cc1`, the Potency was 9.8 nM (active) in experiment [1] and 1.66 nM (active) in experiment [11] (TFE3-RCC UOK109 viability). Further, the Z-AUC is -2.53 in experiment [1] (setting [12]) and -2.45 in experiment [1] (measured here: PEO4 Z-AUC). Besides, the z-score in [11] (setting [15]) was -2.23; in [11] (setting [16]), -1.53; in [11] (setting [17]) it was -1.7.
Take `Clc1ccc(COC(Cn2ccnc2)c2ccc(Cl)cc2Cl)c(Cl)c1` (stereo not given): the Z-AUC in [1] is -0.245 (inactive); in experiment [1] (setting [12]) it was 0.118; in experiment [1] (measured here: PEO4 Z-AUC) it was -0.196. For the same compound, the Potency was 2820 nM (active) in [2] (parasite line B); 708 nM (active) in experiment [4]; 4470 nM (active) in [5]; 2000 nM (active) in [6]; 3980 nM (active) in experiment [8].
As for `COc1c(C)c2c(c(O)c1CC=C(C)CCC(=O)OCCN1CCOCC1)C(=O)OC2`, the figures for the Potency in experiment [2] (parasite line A) and in experiment [2] (parasite line B) were 7940 nM (active) and 10000 nM (active), respectively.

(Values after PubChem BioAssay (NCATS).)
